High-throughput results as filed in PubChem BioAssay.
DAX1 inh-1 – DAX1 (NR0B1) inhibition, primary screen; HEK293T StAR-luciferase reporter, SF-1/DAX-1 repression relief; inhibition, % at 6.8 µM; hit rate 1.1% among 370,000;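 active = inhibition above the mean over all tested compounds plus 3 SD, cut at about 3.6% in these data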;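 note: 0% = DAX-1 cells with DMSO and 100% = cells lacking DAX-1 with DMSO; higher inhibition means more luminescence from relief of DAX-1 repression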
hgDAF-12 ag – activates the H. glycines DAF-12 receptor ligand-binding domain | hit rate 1.8% among 370,000 | HEK293 GAL4-hgDAF12 UAS-luciferase reporter, agonist luminescence; normalized to butyrate control | activation, % at 6.8 µM;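 active = activation above a cutoff set at the mean of all screened compounds plus 3 SD, cut at about 10% in these data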;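 note: 0% = DMSO wells and 100% = sodium butyrate wells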
ssDAF12 agonist – activators of S. stercoralis DAF-12 nuclear receptor. HEK293 ssDAF-12/GRIP1 lit1-tk-luc reporter, luminescence; % of 3 µM dafachronic acid response. activation, % at 6.8 µM. hit rate 1% among 370,000;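 active = activation above the mean over all tested compounds plus 3 SD, cut at about 0.9% in these data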;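 note: 0% = DMSO-only wells and 100% = 3 µM delta7-dafachronic acid wells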
AHR activator – activators of human aryl hydrocarbon receptor | P35869 | AHR-responsive luciferase reporter cells, luminescence | activation, % at 5 µM | hit rate 2.5% among 320,000; in the data active = activation above about 47%;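 note: 0% = vehicle wells and 100% = reference agonist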
DAX1 inh-2 – NR0B1 (DAX1) inhibition | P51843 | HEK293 Gal4-DAX1 luciferase reporter, luminescence | inhibition, % at 6.75 µM | hit rate 0.99% among 340,000;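 active = inhibition above the mean over all tested compounds plus 3 SD, cut at about 4.2% in these data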;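 note: 0% = DAX1-transfected cells with DMSO and 100% = empty-vector control cells with DMSO; inhibition shows as a rise in luminescence from relieved DAX1 repression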
Target sequence (P51843 207-470 limits assumed): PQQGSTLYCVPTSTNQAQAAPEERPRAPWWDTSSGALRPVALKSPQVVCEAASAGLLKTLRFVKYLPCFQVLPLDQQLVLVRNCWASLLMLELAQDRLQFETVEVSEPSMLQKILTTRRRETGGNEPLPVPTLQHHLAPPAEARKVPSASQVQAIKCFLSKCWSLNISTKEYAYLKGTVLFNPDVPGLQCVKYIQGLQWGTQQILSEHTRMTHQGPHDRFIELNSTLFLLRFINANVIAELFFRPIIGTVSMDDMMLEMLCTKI
hcDAF12 agonist – activates DAF-12 receptor from parasite H. contortus; HEK293 hcDAF-12 lit1-tk-luc reporter, luminescence; 0% DMSO, 100% Δ7-dafachronic acid; hit rate 1.4% among 370,000; activation, % at 6.8 µM;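 active = activation above the mean of all tested compounds plus 3 SD, cut at about 5.5% in these data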;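 note: 100% = response to 3 µM Δ7-dafachronic acid high control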
DAX1 inh confirm – NR0B1 (human) inhibition, confirmation | hit rate 87% among 2,400 | inhibition, % at 6.8 µM | AID 652134 | HEK293T StAR-promoter luciferase reporter, SF-1/DAX-1 repression | shares compounds with DAX1 inh-1;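 active = inhibition above the average of every tested compound plus 3 SD, cut at about 3.8% in these data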;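 note: 0% = DAX-1 cells with DMSO and 100% = no DAX-1 control cells with DMSO; active compounds raise luminescence by relieving repression of the StAR reporter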
SF1 mutant ctr – counter-screen for DAX1 inhibitors: nonselective inhibitors with SF-1 AF2 mutant; shares compounds with DAX1 inh-1; HEK293 StAR-luciferase, luminescence; inhibition, % at 6.8 µM; hit rate 78% among 2,400; AID 652136;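 active = inhibition above the mean of all tested compounds plus 3 SD, cut at about 3% in these data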;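 note: 0% = DAX-1 transfected cells with DMSO and 100% = cells without DAX-1 with DMSO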
LXRb hcDAF ctr – activates human LXR-beta, counter-screen for hcDAF-12 agonists; shares compounds with hcDAF12 agonist; HEK293 Gal4-LXR tk-luc reporter, luminescence, 24 h; normalized: DMSO 0%, positive control 100%; activation, % at 6.8 µM; 3,400 tested, under 10 active; AID 743027;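 active = mean percent activation of the reporter above a cutoff set as the average over tested compounds plus their standard deviation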
Target sequence (P55055 whole entry, looked up, the tested form may be a part): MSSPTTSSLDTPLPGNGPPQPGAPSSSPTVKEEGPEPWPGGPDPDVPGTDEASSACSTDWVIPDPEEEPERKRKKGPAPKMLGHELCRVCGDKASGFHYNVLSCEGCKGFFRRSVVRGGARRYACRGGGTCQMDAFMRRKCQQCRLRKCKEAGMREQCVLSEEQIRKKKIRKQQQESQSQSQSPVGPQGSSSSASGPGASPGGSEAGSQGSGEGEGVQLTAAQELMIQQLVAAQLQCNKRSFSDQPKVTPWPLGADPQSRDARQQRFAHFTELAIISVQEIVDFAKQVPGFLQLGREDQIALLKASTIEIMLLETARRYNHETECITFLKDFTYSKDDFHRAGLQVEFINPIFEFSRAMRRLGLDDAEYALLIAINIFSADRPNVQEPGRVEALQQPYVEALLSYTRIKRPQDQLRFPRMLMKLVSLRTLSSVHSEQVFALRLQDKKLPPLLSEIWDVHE
hcDAF12 ag – confirmation of H. contortus DAF-12 agonists; shares compounds with hcDAF12 agonist; HEK293 hcDAF-12 lit1-tk-luc reporter, luminescence; % of Δ7-dafachronic acid response; activation, % at 6.8 µM; hit rate 61% among 3,400; AID 743032;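 active = mean activation across triplicate tests above the threshold derived from the earlier primary screen, cut at about 5.5% in these data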;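 note: 0% = DMSO only wells and 100% = 3 µM Δ7-dafachronic acid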
hgDAF12 ag – confirmation of H. glycines DAF-12 agonists; shares compounds with hgDAF-12 ag; HEK293 GAL4-hgDAF12 luciferase reporter, agonist mode; percent of butyrate response; activation, % at 6.8 µM; hit rate 80% among 3,300; AID 743050;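 active = mean activation over triplicate wells above the hit cutoff derived from the earlier primary screen, cut at about 11% in these data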;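 note: 0% = DMSO low control and 100% = 2 mM sodium butyrate high control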
LXRb DAF12 ctr – counter-screen for DAF-12 agonists: agonists of human LXR-beta; shares compounds with hgDAF-12 ag; HEK293 Gal4-LXR luciferase reporter, 24 h; activation, % at 6.8 µM; 3,300 tested, under 10 active; AID 743051;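 active = mean activation of the triplicate above a set limit carried over from the primary screen, none filed active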
Numbers without * were called inactive; · = not tested or not shown. Only some compounds are listed: those with a hit (about 5.7% of all), similar ones and a draw of the others.

SMILES | DAX1 inh-1 | hgDAF-12 ag | ssDAF12 agonist | AHR activator | DAX1 inh-2 | hcDAF12 agonist | DAX1 inh confirm | SF1 mutant ctr | hgDAF12 ag | LXRb DAF12 ctr | others
CC/C(=N/Nc1ccccc1)c1cnnc(-c2ccccc2)n1 | 0.9 | 1.8 | -0.6 | 8.5 | 0.1 | 0.8 | · | · | · | ·
O=C(OCC(=O)N1CCc2ccccc21)c1ccccc1[N+](=O)[O-] | 7.1* | 17.8* | 2.6* | 8.0 | 1.5 | 7.5* | 16.8* | 9.6* | 16.5* | 0.8 | LXRb hcDAF ctr=1.5;hcDAF12 ag=8.4*
Cc1ccc2nc(-c3ccc(NC(=O)CNC4CC4)cc3)sc2c1 | 5.7* | 21.4* | 2.4* | · | 3.7 | 4.8 | 14.2* | 7.0* | 15.4* | 0.8
CNC(=O)c1[nH]cnc1C(=O)Nc1ccc(C)cc1 | 0.5 | 1.3 | -0.9 | 25.2 | 0.7 | 1.1 | · | · | · | ·
COc1ccc(-c2nnc(SCC(=O)/C(C#N)=C(\C)N)o2)cc1 | 4.7* | 16.2* | 0.7 | 21.6 | -1.5 | 6.7* | 13.4* | 4.5* | 18.0* | 1.5 | LXRb hcDAF ctr=1.2;hcDAF12 ag=6.9*
COc1ccc(-c2cn3nc(SCC(=O)NCC4CCCO4)ccc3n2)cc1 (stereo not drawn) | 12.6* | 14.5* | 0.2 | 13.4 | 0.5 | 5.0 | 8.5* | 4.0* | 14.5* | 0.5
Cc1ccn2c(Cc3ccccc3)c(-c3ccc(F)cc3)nc2c1 | 5.9* | 16.0* | 0.4 | · | 1.7 | 0.1 | 2.7 | 1.5 | 11.4* | 0.3
COc1ccc2nc(Nc3ccccc3OC)sc2c1 | 6.4* | 20.4* | 1.6* | 22.4 | 0.4 | 11.4* | 16.8* | 10.4* | 21.8* | 0.9 | LXRb hcDAF ctr=1.6;hcDAF12 ag=8.7*
Cc1nc2ccc(-c3nc4ccccc4[nH]3)cc2[nH]1 | 5.6* | 19.2* | 0.4 | -10.2 | 0.1 | 8.3* | 12.1* | 6.4* | 19.1* | 0.8 | LXRb hcDAF ctr=1.4;hcDAF12 ag=8.1*
Cc1cc([N+](=O)[O-])ccc1NC(=O)CSc1nncn1-c1cccnc1 | -0.2 | -1.3 | -0.8 | -2.0 | 0.5 | 1.0 | · | · | · | ·
CN(c1ccccc1)S(=O)(=O)c1cccc(NC(=O)C2CCCO2)c1 (stereo not drawn) | -1.2 | -1.7 | -0.8 | -0.4 | -1.5 | -1.7 | · | · | · | ·
O=C1CNC(=S)N1C1CCCCCC1 | -0.4 | 1.7 | -0.3 | -1.9 | -0.2 | 0.4 | · | · | · | ·
COc1cccc2sc(N(C)c3ccccc3)nc12 | 4.6* | 13.3* | 0.7 | 4.7 | 1.9 | 6.5* | 10.7* | 6.4* | 15.0* | 1.0
Cc1cc(NC(=O)c2sc3ccccc3c2O)no1 | 6.5* | 7.6 | 0.7 | · | 1.2 | 11.6* | 8.1* | 6.2* | · | · | LXRb hcDAF ctr=1.4;hcDAF12 ag=7.2*
CCc1ccc(NC(=O)c2cnn(-c3ccccc3)c2C)cc1 | 6.1* | 14.8* | 1.1* | -9.1 | -0.9 | 4.9 | 11.1* | 6.0* | 18.9* | 0.8
C=CCc1cc(Cl)ccc1OCCOCCNCCOC | 0.3 | -1.6 | -1.3 | 2.5 | -0.2 | -1.6 | · | · | · | ·
CCOC(=O)c1c(N)sc(C(=O)Nc2ccccc2F)c1C | 9.3* | 19.4* | 0.8 | 17.6 | 4.4* | 6.7* | 14.1* | 7.1* | 18.6* | 1.0 | LXRb hcDAF ctr=1.7;hcDAF12 ag=8.5*
CC(C)NC(=O)Cn1cc(S(=O)(=O)N2CCCC2)c(S(=O)(=O)N2CCCC2)c1 | -0.1 | 1.8 | -0.3 | 1.9 | 0.5 | 0.1 | · | · | · | ·
Cc1ccc2oc(C(=O)Nc3cc(C)on3)c(C)c2c1 | 5.5* | 11.1* | 2.5* | 29.6 | 2.7 | 11.3* | 12.9* | 8.0* | · | · | LXRb hcDAF ctr=1.5;hcDAF12 ag=13.7*
N/C(Cc1ccccc1Sc1ccccc1)=N\O | -0.4 | 2.5 | -1.5 | -2.6 | -1.6 | -2.0 | · | · | · | ·
COc1ccc(-c2nnc(NC(=O)C3CCCO3)s2)cc1 (stereo not drawn) | 2.0 | 9.5 | -0.2 | 20.9 | 1.3 | 3.2 | · | · | · | ·
C/C(=N\N(Cc1ccccc1)c1ccccc1)c1ccncc1 | 0.5 | 2.8 | -0.6 | 4.7 | 3.5 | -0.1 | · | · | · | ·
O=[N+]([O-])c1ccc(Cc2nnc(-c3ccc(F)cc3)o2)cc1 | 1.0 | 9.4 | 0.0 | -3.8 | 2.2 | 4.5 | · | · | · | ·
Clc1ccc(CSc2nc3ccncc3[nH]2)cc1 | 8.4* | 18.6* | 0.7 | 6.8 | -2.8 | 5.9* | 12.0* | 5.9* | 19.4* | 0.9
O=C(c1ccccc1)c1coc(-c2ccccc2)c1 | 7.5* | 14.2* | 0.7 | · | 2.3 | 5.3 | 14.4* | 5.0* | 20.6* | 1.1
SMILES | DAX1 inh-1 | hgDAF-12 ag | ssDAF12 agonist | AHR activator | DAX1 inh-2 | hcDAF12 agonist | DAX1 inh confirm | SF1 mutant ctr | hgDAF12 ag | LXRb DAF12 ctr | others
O=C1NC(=S)N/C1=C/c1cc2c(cc1[N+](=O)[O-])OCO2 | -1.0 | -2.9 | -1.0 | 6.0 | 0.5 | -1.3 | · | · | · | ·
c1ccc(-c2ccc(C3=Nn4c(nnc4-c4ccccc4)SC3)cc2)cc1 | -1.6 | 0.3 | -1.5 | · | · | -3.2 | · | · | · | ·
CCN(CC(=O)NCc1cccs1)C(=O)c1ccc(S(=O)(=O)N(CC)c2ccccc2)cc1 | 1.0 | -3.6 | -1.1 | -1.3 | 0.3 | -1.2 | · | · | · | ·
COc1cc(C(=O)OCC(=O)N2CCC(C)CC2)cc2c1OCCO2 | -2.0 | -1.6 | -0.9 | -0.3 | 0.4 | -0.2 | · | · | · | ·
Cc1nnc(SCC(=O)Nc2ccccc2NC(=O)CSc2nnc(C)s2)s1 | -0.1 | -1.3 | -1.0 | 2.3 | -0.5 | 3.2 | · | · | · | ·
Cc1ccc(-c2onc3ccc(C4OCCO4)cc23)cc1 | 5.3* | 13.8* | -0.1 | 14.9 | -2.6 | 4.4 | 0.8 | -6.2 | 2.9 | 0.1
Cc1ccc(-c2nc3ccc(C)cn3c2Cc2ccsc2)cc1 | 10.7* | 17.3* | 0.1 | · | · | 5.5 | 7.0* | 3.0* | 1.3 | 0.5
CCOC(=O)C1=C(N)N(c2cc(S(=O)(=O)N3CCOCC3)ccc2Cl)C(=O)C1 | -0.3 | 1.5 | -0.7 | 1.3 | -0.4 | -1.6 | · | · | · | ·
COc1ccc2oc(=O)c(C(=O)Nc3ccccc3O)cc2c1 | 5.6* | 19.1* | 0.7 | -5.4 | -1.2 | 6.1* | 11.1* | 6.8* | 16.4* | 0.9
